SMILES strings stand for the structures. Some compounds were tested as several samples or in several runs, with calls that do not always agree. Activity calls are given as the source filed them. How the source made its calls: active means hit-call score of the fitted dose curve at least 0.9, where 1 is the maximum; inactive means score below 0.9.

The assay is described as follows: ATG_ISRE_CIS: Attagene CIS-FACTORIAL HepG2 Assay for human Interferon Regulatory Factor 1 (IRF1) binding to an Interferon-Stimulated Response Element (ISRE) (AID 2282948). The settings on record: HepG2 ISRE cis-reporter (Attagene), mRNA transcription readout; actives raise or lower the signal. How it is done: ATG_CIS is a cell-based, multiplexed-readout assay that uses HepG2, a human liver cell line, with measurements taken at 24 hours after chemical dosing in a 24-well plate.ATG_ISRE_CIS is one of 52 assay component(s) measured or calculated from the ATG_CIS assay. It is designed to make measurements of mRNA induction, a form of inducible reporter, as detected with fluorescence intensity signals by Reverse transcription polymerase chain reaction (RT-PCR) and Capillary electrophoresis technology.Data from the assay component ATG_ISRE_CIS was analyzed into 1 assay endpoint. This assay endpoint, ATG_ISRE_CIS, was analyzed with bidirectional fitting relative to DMSO as the negative control and baseline of activity. Using a type of inducible reporter, measures of mRNA for gain or loss-of-signal activity can be used to understand the reporter gene at the transcription factor-level as they relate to the gene IRF1. Furthermore, this assay endpoint can be referred to as a primary readout, because this assay has produced multiple assay endpoints where this one serves a reporter gene function. To generalize the intended target to other relatable targets, this assay endpoint is annotated to the dna binding intended target family, where the subfamily is interferon regulatory factors.
Human liver HepG2 cells are transiently transfected with multiple reporter transcription units (MRTUs) in 6-well plates using FuGene 6 reagent (Roche; 3 ml FuGene/1 mg DNA). The MRTU constructs are regulated by a cis-regulating element (promoter). […] A major difference between the CIS and TRANS system is that in CIS activities of endogenous TFs are measured, whereas the TRANS assay evaluates changes in activities of exogenous, chimeric NR-Gal4 proteins. […] At the end of 24 hour incubation, total RNA was isolated using TriZol reagent (Invitrogen). The isolated RNA is then reverse-transcribed using oligo(dT) primer and Mo-MLV reverse transcriptase (Invitrogen) with DNAse I (Ambion) treatment for 30 min. The one-tenth of the produced cDNA was amplified by PCR using Taq DNA polymerase (Invitrogen) and two reporter sequence-specific primers. The PCR products were fluorescently labeled by primer extension with 6-arboxyfluorescein (6-FAM) 5'-labeled reporter sequence-specific primer (2 min at 95 C, 20 s at 68 C and 10 min at 72 C) and these products were digested with 5U of HpaI (New England Biolabs) for 2h at 37 C. The fragments were purified using Qiaquick PCR columns (Qiagen), analyzed on an ABI 3130xL genetic analyzer (Applied Biosystems) with peak positions identified by using a set of X-rhodamine (ROX)-labeled MapMarker1000 molecular weight standards (BioVentures). The raw capillary electrophoresis data was processed using Attagraph software (Attagene).
As to `CCCCC(CC)CO` (stereo not given), the compound was called inactive.
For `O=NO`, the call was inactive.
On the same count and under the same terms, with `CC(=O)OCC(COC(C)=O)OC(C)=O` the entry was “inactive”; with `CC(C)COC(=O)CCCCC(=O)OCC(C)C`, “inactive”; with `CN(C)CCCN1c2ccccc2Sc2ccc(Cl)cc21`, “inactive”.
`CCCCCCC(C=O)=Cc1ccccc1`: the result was inactive.
Still for that read-out and setting: then `Cc1cc(SC2=C(O)C[C@@](CCc3ccc(N)cc3)(C(C)C)OC2=O)c(C(C)(C)C)cc1CO`, with “inactive”; and `NCCOCCOCCN`, with “inactive”.
On to `CCc1cc(C2=C(C(=O)O)N(c3ccccc3C(F)(F)F)S(=O)(=O)c3ccccc32)cc2c1OCO2`, for which the AC50 – broadly, the concentration at which the activity in the assay is half-maximal – is 149 µM (active).
Regarding `NC(=Nc1ccccc1)Nc1ccccc1`, the AC50 was 5.79 µM (active).
With `Cc1cc(Cc2ccc(N)c(C)c2)ccc1N`, the outcome was inactive.
Turning to `C/C=C/c1ccc(OC)cc1`, the call was inactive.
The same measure, in the same setting: with `O=C1CCCCC1` the entry was “inactive”; with `CCCCCCCCCCCCCCOS(=O)(=O)O`, “inactive”; with `CCCCOC(=O)CCCCC(=O)OCCCC`, “inactive”.
As for `CN(C)CCCN(C)CCCN(C)C`, the compound was classed as inactive.
In the case of `O=C1c2c(O)cccc2Cc2cccc(O)c21`, the compound was called inactive.
The same measure, in the same setting: with `Nc1nc(=S)c2[nH]cnc2[nH]1` the entry was “inactive”.
Regarding `CC(C)(C)c1ccccc1`, the result was inactive.
Regarding `O=C(N[C@@H](c1ccccc1)[C@@H]1CCCCN1)c1cccc(C(F)(F)F)c1Cl`, the result was inactive.
For the compound `CCCC(=O)O`, the result was inactive.
The same measure, in the same setting: then `COc1ccc(C(=O)Nc2nc3ccccc3c(NCc3ccccc3)c2C#N)cc1`, with “inactive”; and `OCC(CO)n1cnc(-c2ccc(F)cc2)c1-c1ccnc(Oc2ccccc2)n1`, with “inactive”; and `CS(=O)(=O)c1ccc([C@@H](C[C@H]2CCC(=O)C2)C(=O)Nc2cnccn2)cc1Cl`, with “inactive”.
`CCOCCOCCO`: the outcome was inactive.
On to `CCCCCCCCCC[N+](C)(C)[O-]`, for which the compound was called inactive.
On to `O=Cc1ccccc1C=O`, for which the call was inactive.
On to `Oc1ccc(O)cc1`, for which the compound was called inactive.
On to `c1ccc2occc2c1`, for which the call was inactive.
Still for that read-out and setting: with `O=C(Oc1ccccc1)c1cccc(C(=O)Oc2ccccc2)c1` the entry was “inactive”.
On the same count and under the same terms, with `C/C=C/C=C/C(=O)O` the entry was “inactive”.
Consider `CC(=O)O[C@]1(C(C)=O)CC[C@H]2[C@@H]3C=C(Cl)C4=CC(=O)[C@@H]5C[C@@H]5[C@]4(C)[C@H]3CC[C@@]21C`, for which the AC50 was 77.5 µM (active) and the call was inactive.
Turning to `O=C1O[C@H]([C@H](O)CO)C(O)=C1O`, the compound was called inactive.
Turning to `CC(=O)OC1CC(C)OC(C)O1` (stereo not given), the call was inactive.
For `CCC(C)N(C)C(=O)c1cc2ccccc2c(-c2ccccc2Cl)n1` (stereo not given), the AC50 was 89 µM (active).
Regarding `NC1CCCCC1`, the compound was called inactive.
As for `C#CC(O)C(CC)CCCC` (stereo not given), the compound was called inactive.
The same measure, in the same setting: with `CC1(C)C(=O)NC(=O)N1CO` the entry was “inactive”; with `Cc1cn([C@H]2C=C[C@@H](CO)O2)c(=O)[nH]c1=O`, “inactive”.

(Values after PubChem BioAssay (EPA / NIEHS).)
